Screening results as filed in PubChem.
GPR151 ag: activators of human GPR151, primary screen, cell-based, PathHunter beta-arrestin, luminescence; G-protein coupled receptor 151 (Homo sapiens), Q8TDV0; PathHunter beta-arrestin GPR151 cells; activation, % at 11.2 µM; 650,000 tested, 1% active; in the data active means activation above about 4.9%
Target sequence (Q8TDV0 whole entry, looked up): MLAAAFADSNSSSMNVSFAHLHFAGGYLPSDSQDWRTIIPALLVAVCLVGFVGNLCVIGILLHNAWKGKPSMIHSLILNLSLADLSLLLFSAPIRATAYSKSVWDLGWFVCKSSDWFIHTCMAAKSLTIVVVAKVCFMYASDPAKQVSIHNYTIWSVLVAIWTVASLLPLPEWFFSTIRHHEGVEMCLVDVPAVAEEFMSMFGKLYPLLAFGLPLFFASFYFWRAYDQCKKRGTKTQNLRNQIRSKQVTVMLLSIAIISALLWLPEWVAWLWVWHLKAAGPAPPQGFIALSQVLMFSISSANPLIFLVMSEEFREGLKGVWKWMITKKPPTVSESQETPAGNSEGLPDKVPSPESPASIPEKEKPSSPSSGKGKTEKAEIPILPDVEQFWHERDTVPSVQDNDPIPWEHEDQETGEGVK
FBW7 activator: FBW7 E3 ligase activators, primary screen, biochemical, AlphaScreen, human; F-box/WD repeat-containing protein 7 (Homo sapiens), Q969H0; AlphaScreen FBW7–phospho-cyclin E peptide binding, activator screen; normalized activity (activation), % at 26.1 µM; 650,000 tested, 0.13% active; AID 1259310, 2017; in the data active means normalized activity above about 1.9%;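 further: purified mutant Fbw7 with reduced substrate affinity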
MITF inh: MITF inhibitors, primary screen, biochemical, AlphaScreen, human | 650,000 tested, 0.91% active | AlphaScreen MITF homodimerization, bead proximity signal | inhibition, % at 2.6 µM | Microphthalmia-associated transcription factor (Homo sapiens), O75030; in the data active means inhibition above about 50%
TEAD-YAP inh: TEAD-YAP interaction inhibition, primary screen, TEAD-YAP interaction inhibitor project, luminescence, HEK-TIYL cells; TEAD-Gal4/YAP UAS-luciferase luminescence; 640,000 tested, 1.4% active; inhibition, % at 9.12 µM; in the data active means inhibition above about 32%
Of the large screens only hits and unclear results are named; the others gave an inactive call. Most compounds without a hit are left out; they make up all but 3.4% or so of the library.

O=c1c2cc(I)ccc2[nH]c(=S)n1CCC1=CCCCC1	none
Cc1ccc(NC(=O)C2(N(C)C(=O)Cc3nc(N)n[nH]3)CCCCC2)cc1	none
CC1=CC(C)(C)N(S(=O)(=O)c2ccc(F)cc2)c2ccc(C)cc21	TEAD-YAP inh 44
Cc1cccc(-c2nnc(C3CCN(S(=O)(=O)c4ccc(F)cc4)CC3)o2)c1	none
c1ccc(-n2cnc3c(NCc4nc5ccccc5[nH]4)nc(-c4csc5ccccc45)nc32)cc1	FBW7 activator 6.9
COc1ccc2c(c1)OC/C(=C\c1ccc(OC)c(O)c1)C2=O	TEAD-YAP inh 42
c1ccc(CN2CCN(c3ncccn3)CC2)nc1	none
O=C(O)c1ccc2c(c1)C1C=CCC1C(c1ccccc1)N2 (configuration not stated)	MITF inh 59.3
CCn1c(C)nc2c(C)[n+](CC(=O)c3ccc(Br)cc3)ccc21	TEAD-YAP inh 38
CCOC(=O)c1ccc2c(c1)C1C=CCC1C(c1ccc(F)cc1)N2 (configuration not stated)	none
Cc1cc(-n2sc(Cl)c(C)c2=O)ccc1Cl	TEAD-YAP inh 42.9
COc1ccc(N2CCN(Cc3ccc(Br)o3)CC2)cc1	MITF inh 53
CCOC(=O)N1CCc2c(sc(NC(=O)c3ccc(N(C)C)cc3)c2C#N)C1	TEAD-YAP inh 49
Cc1ccc(-n2c(-c3ccc(Cl)cc3)c[n+]3c2CCC3)cc1	TEAD-YAP inh 64
O=C1c2c(Cl)c(Cl)c(Cl)c(Cl)c2C(=O)N1c1ncn[nH]1	none
O=C(Nc1cccc(O)c1)c1ccc([N+](=O)[O-])cc1Cl	TEAD-YAP inh 73
CC1CCCCN1Cc1c(C#N)c2ccccc2n1C (configuration not stated)	none
Cc1ccc(/C=C/C(=O)c2ccc(O)cc2)cc1	TEAD-YAP inh 47
O=C(Nc1cccc2ccc(-n3cccc3)nc12)c1ccco1	none
O=C(Nc1ccc(Cl)c(Cl)c1)c1ccc(F)c(S(=O)(=O)N2CCCCC2)c1	none
COC(=O)c1ccc(N2C(=O)CSC2c2cccc(Br)c2)cc1 (configuration not stated)	none
CCOC(=O)CC1CCCCN1C(=O)c1cc(Cc2ccc(F)cc2)no1 (configuration not stated)	none
O=C1C(=O)N(CC2CCCO2)C(c2ccc(Cl)cc2)/C1=C(/O)c1ccccc1 (configuration not stated)	none
CCCOc1ccc(C2Oc3ccc(Br)cc3C3CC(c4ccccc4)=NN32)cc1 (configuration not stated)	none
CN1CC=C(/C=C/C2=Cc3ccccc3OC2)CC1	TEAD-YAP inh 75
CCOC(=O)c1cnc2ccc(OCC)cc2c1NCCCN(CC)CC	TEAD-YAP inh 33
Cc1ccc(-c2nnc(Cc3ccc([N+](=O)[O-])cc3)o2)cc1	TEAD-YAP inh 61
COc1ccc(Br)cc1/C=N/NC(=O)CSc1ncccn1	none
Cc1sc2nc(SCC(=O)Nc3ccccc3N3CCOCC3)nc(N)c2c1C	TEAD-YAP inh 43.1
COc1ccccc1C1CC(c2c(-c3ccccc3)c3cc(Cl)ccc3[nH]c2=O)=NN1C(=O)CCCC(=O)O (configuration not stated)	none
CCCCNC(=O)CCCCCn1c(=O)[nH]c2cc(OC)c(OC)cc2c1=O	none
CCCNc1nc(Nc2nc3ccccc3n2C)nc2c1ncn2-c1ccsc1	none
N#C/C(=C\c1ccc(Cl)c([N+](=O)[O-])c1)c1nc2ccccc2s1	none
COc1ccc(C2CC(=O)C3=C(C2)NC(C)=C(C(=O)OC2CCCC2)C3c2cccc(C)c2)cc1OC (configuration not stated)	TEAD-YAP inh 47
CS(=O)(=O)Nc1ccc(-c2nnc(SCC(=O)Nc3ccccc3Cl)o2)cc1	none
COC(=O)CSc1nnc(CNC(=O)c2cccc(C)c2)n1C	none
CCN1C(=O)CC(C(=O)Nc2ccc(Br)cc2)SC1=Nc1ccc(OC)cc1 (configuration not stated)	TEAD-YAP inh 34
CCOCCn1cnc2sc(C(=O)Nc3cnc4ccccc4c3)c(C)c2c1=O	TEAD-YAP inh 78.9
CN(C)c1ccc(Nc2ncnc3ccc(Br)cc23)cc1	TEAD-YAP inh 34
Cc1ccnc(NC(c2ccc3c(c2)OCO3)c2ccc3cccnc3c2O)c1 (configuration not stated)	TEAD-YAP inh 82.0
O=C(O)CCCc1nc(-c2ccccc2Cl)no1	none
COc1ccc(Nc2nc3nonc3nc2N/N=C(\C)c2nonc2C)cc1	TEAD-YAP inh 52
COCCNc1ccc2ncc(-c3cccc(NS(C)(=O)=O)c3)n2n1	TEAD-YAP inh 42
O=C(Cn1cncn1)N/N=C/c1cc(Br)ccc1O	MITF inh 57.2
COc1cccc(/C=C/C(=O)OCC(=O)NNC(=O)c2ccccc2)c1	none
COc1ccc(NC(=O)CSc2ncn[nH]2)cc1	none
Cc1ccc(S(=O)(=O)N/N=C/c2cc([N+](=O)[O-])ccc2O)cc1[N+](=O)[O-]	none
Cc1ccc(-c2cn3ccccc3n2)cc1	TEAD-YAP inh 53
CCOc1cc(/C=C(/C#N)C(=O)Nc2ccc(O)cc2)ccc1OC	TEAD-YAP inh 44
CN1CCC(Oc2ccc(C(=O)Nc3ccc4[nH]ncc4c3)cn2)CC1	TEAD-YAP inh 88
O=[N+]([O-])c1ccc(OCc2nc(-c3ccc(-n4cccc4)cc3)no2)cc1	none
COc1ccc(-c2nc(Nc3ccc(N4CCOCC4)cc3)c3ncn(-c4ccsc4)c3n2)cn1	TEAD-YAP inh 45
CCN(CC)c1ccc2cc(-c3nc(C)cs3)c(=O)oc2c1	FBW7 activator 3.4, TEAD-YAP inh 94
COc1ccc(OC)c(NC(=O)CNC(=O)c2nn(-c3ccc(OC)c(Cl)c3)c(=O)c3ccccc23)c1	TEAD-YAP inh 36
COc1ccc(Cl)cc1-c1csc(CC#N)n1	none
Nc1ncnc2c1ncn2C[C@@H](O)[C@@H](O)C(=O)O	none (no result: FBW7 activator, MITF inh, TEAD-YAP inh)
COc1ccccc1-c1csc(NC(=O)c2cc([N+](=O)[O-])ccc2Cl)n1	TEAD-YAP inh 34
c1ccc(-c2nc(CSc3nnc4ccccn34)cs2)cc1	none
Cc1ccccc1C(=O)Nc1sc2c(c1C(=O)N1CCCCC1)CCC2	none
NS(=O)(=O)c1cccc(NC(=O)CN2CC(=O)Oc3ccccc32)c1	none
COCCOC(=O)c1c(C)oc2ccc(OCC(=O)c3ccc(Cl)cc3)cc12	none
CCN(CC)CCCN(C(C)=O)c1nc(-c2ccc(OC)cc2)cs1	none
C=CCNC(=O)[C@H]1C=CCN1C(=O)c1ccc(F)cc1	none
COc1ccc(C2NC(C(=O)O)C3C(=O)N(c4ccc(F)cc4)C(=O)C23)c(OC)c1OC (configuration not stated)	none
Cc1nc(NCc2ccc(Cl)cc2)c2c(C)c(C)sc2n1	TEAD-YAP inh 39
Cc1cccc(-n2c(O)c(/C=N/NC(=O)c3ccccc3Cl)c3ccccc3c2=O)n1	none
Cc1nc2sccn2c(=O)c1CCN1CCC(=C(c2ccc(F)cc2)c2ccc(F)cc2)CC1	none
CCc1ccccc1N(CC(=O)NC1CCCCC1)C(=O)CCC(=O)Nc1nccs1	none
O=C(N/N=C/c1ccc(O)c2ncccc12)c1cccc(Br)c1	MITF inh 103, TEAD-YAP inh 38
Cc1ccc2c(c1)CN(CC(=O)N(C)Cc1cnc3ccccn13)CC(c1ccsc1)O2 (configuration not stated)	none
Cc1ccc(C)c(Nc2nc(NCc3ccco3)nc3nccnc23)c1	none
COc1cc(Br)cc(/C=N/NC(=O)c2ccncc2)c1O	MITF inh 91, TEAD-YAP inh 87
